# TDP1 cell noCPT – qHTS for Inhibitors of human tyrosyl-DNA phosphodiesterase 1 (TDP1): qHTS in cells in absence of CPT; DT40 Tdp1-/- hTDP1 cells, no CPT, ATP luminescence, 48 h; Potency, µM (titrated, usually from 46.2 µM), for inactives: top-dose activity change, negative = growth inhibition, most hits filed as inhibitors; hit rate 15% among 420,000; note: potency is the fitted concentration of half-maximal effect; nearly all actives have a fitted effect of over 55% in size
#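 Luminescent ATP content (CellTiter-Glo) served as the growth readout. Knockout chicken DT40 cells expressing human TDP1 were exposed to compounds without camptothecin for a minimum 48 hr at 37 °C.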
# ELG1 DNA repair – ELG1-dependent DNA repair inhibition. AID 504467. HEK293T ELG1-luciferase reporter, luminescence, 16 h; DNA damage induced by 5-fluorouridine. hit rate 2.3% among 330,000. Potency, µM (doses to about 46.1 µM), inactives show top-dose activity change, negative = inhibition, most hits filed as inhibitors; note: potency is the fitted concentration of half-maximal effect; nearly all actives have a fitted effect of over 55% in size
#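 Cells (2,000 per well) received 5-fluorouridine plus test compound or DMSO and were incubated 16 hr at 37 °C, 5% CO2. Luciferase activity was read by luminescence 30 min after ONE-Glo addition; signal suppression marked inhibition of damage-induced ELG1 function.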
# HT1080 IDH1KD tx – toxicity to HT-1080 IDH1 knockdown cells (counter line); hit rate 2% among 360,000; Potency, µM (highest dose often 46.1 µM), for the others: top-dose activity, negative = toxicity, actives largely listed as cytotoxic; AID 686971; HT-1080 IDH1 knockdown viability, ATP luminescence, 48 h;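 note: potency is the fitted concentration of half-maximal effect; 0% = DMSO wells and -100% = cell-free medium wells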
#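 HT-1080-IDH1KD cells (IDH1 knocked down), 750/well in RPMI with 5% FBS, treated with compound 48 h at 37 degrees C. Viability by CellTiter-Glo luminescence, normalised to DMSO and no-cell wells; concentration-response curves classed.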
# HT1080NT lethal – kills 2HG-producing HT-1080-NT fibrosarcoma cells; hit rate 1.6% among 360,000; HT-1080-NT fibrosarcoma viability, CellTiter-Glo ATP luminescence, 48 h; Potency, µM (highest dose often 46.1 µM), for inactives: at the top dose activity, negative = less viability, most hits filed as cytotoxic; AID 686970;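 note: NT is the 2HG producing partner of a matched IDH1 knockdown line; potency is the fitted concentration of half-maximal effect; 0% = DMSO-treated cells and -100% = media-only wells without cells; nearly all actives have a fitted effect of over 55% in size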
#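 Read-out is CellTiter-Glo luminescence after 10 minutes at room temperature, following 48 hours' compound treatment of HT-1080-NT cells (750 cells/well, RPMI, 5% FBS, 37 degrees C).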
# IL1B secr inh – inflammasome signaling inhibition, IL-1 beta readout | THP-1 LPS/ATP IL-1B secretion, AlphaLISA, 16 h; stronger effect = lower value | activity change, % at 57.5 µM | hit rate 4.7% among 360,000 | AID 743279; in the data active = activity change below about -50%; inconclusive = mostly about -30% to -49%
#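 Secreted IL-1B measured by AlphaLISA bead assay after 16 h compound exposure of THP-1 cells; compounds (final up to 57.5 uM) added 1 h before LPS (250 ng/mL) and ATP (1.25 mM) stimulation; lower signal means less secretion.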
# DT40 TDP1 CPT – DT40-hTDP1 cell growth loss with CPT | chicken DT40 Tdp1-/-;hTDP1 cells + 20 nM CPT, ATP luminescence, 48 h | Potency, µM (highest dose often 46.2 µM), inactives show at the highest dose activity change, negative = growth inhibition, hits mostly inhibitors | hit rate 12% among 420,000; note: potency is the fitted concentration of half-maximal effect; nearly all actives have a fitted effect of over 55% in size
#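 Chicken DT40 Tdp1-/- cells stably complemented with human TDP1 were seeded at 400 cells/well in medium containing 20 nM camptothecin, exposed to pin-transferred compounds, and grown at 37 °C for at least 48 hr. Viability was read as ATP luminescence.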
# * = called active by the depositor; ? = inconclusive; · = no result shown; [ ] = remark or other dose. Shown are actives, neighbours in structure and some others; about 19% of the full set was active somewhere. Unless noted, calls come from the whole dose curve; as a rule, active = well fitted curve in the direction sought with a large enough effect; inconclusive = small, poorly fitted or top-dose-only effect, or another doubt; inactive = no such curve, though single readings can be large; an effect the other way counts as inactive or inconclusive. Unless noted, % is set by controls: 0 for no effect and ±100 for the full control effect.
SMILES,TDP1 cell noCPT,ELG1 DNA repair,HT1080 IDH1KD tx,HT1080NT lethal,IL1B secr inh,DT40 TDP1 CPT
CCc1ccccc1NC(=O)Cn1nnc(C(=O)Nc2ccc(OC)c(OC)c2)c1N,-8.4%,·,·,·,·,-2.9%
Cc1c(O)cc2c(c1O)C(=O)CC(c1ccccc1)O2 (stereo not given),5.8µM*,3.6%,23.1µM*,?,62.8,5.8µM*
Cc1[nH]c2ccccc2c1/C=C/C(=O)c1ccccc1,?,?,?,-28.1%,-12.5,?
O=C(CSc1nnnn1-c1ccc2c(c1)OCO2)NCc1ccccc1,14.6µM*,-27.8%,12.6µM*,?,86.2,14.6µM*
CN(Cc1ccc(Br)s1)C(=O)CNC(=O)c1ccc2c(c1)OCO2,-2.7%,-0.7%,0.9%,-1.1%,-11.9,13.0%
CC(C)(C)c1ccc(S(=O)(=O)N2CCN(CC(=O)NC(=O)NC3CCCCC3)CC2)cc1,?,?,4.7%,1.3%,-17.6,?
Cc1cc(C)c2cc(CN(CCN(C)C)C(=O)Nc3ccccc3Cl)c(=O)[nH]c2c1,14.6µM*,?,-8.5%,-0.4%,-23.9,?
CCC(=O)Nc1ccc(CC)cc1-c1nc2ccccc2n(CC(=O)c2ccc(OC)cc2)c1=O,-24.8%,·,·,·,·,-23.6%
COC(=O)C[C@@H]1C=C[C@@H](NC(=O)c2ccccc2F)[C@@H](CO)O1,10.8%,·,14.4%,29.4%,9.7,-4.6%
CCC(CC)C(=O)N(C)c1c(C)nc2c(OCCOc3ccccc3)cccn12,13µM*,·,6.8%,-5.3%,0.0,23.1µM*
CCOc1ccc(NC(=O)CN(c2ccc(C)cc2)S(=O)(=O)c2cccs2)cc1,22.1%,·,·,·,·,4.6%
CCOC(=O)c1[nH]cnc1C(=O)Nc1ccc(Cl)cc1,-9.3%,-5.7%,10.2%,23.8%,-11.3,-29.6%
CCCCCn1ccc(=O)c2c(C(F)(F)F)nccc21,18.4µM*,5.8µM*,-12.2%,0.6%,16.8,13µM*
Cc1nn(C)c(C)c1/C=C(\C#N)S(=O)(=O)c1ccc(F)cc1,-15.4%,·,0.8%,-2.3%,3.2,-6.6%
c1ccc(N=C2SCCCS2)cc1,?,·,-7.0%,-3.5%,0.8,-9.7%
COc1ccc(-c2cc(-c3ccc(O)cc3)nc(N)c2C#N)cc1OC,?,0.2%,?,-3.9%,-22.6,?
COc1ccc(CNCc2cccc3ccccc23)cc1,?,-5.1%,-18.8%,-19.3%,-21.6,?
CN(CC(=O)Nc1ccccc1Br)C(=O)c1n[nH]c2ccccc12,-15.3%,-15.1%,-11.8%,?,15.7,-13.1%
C=C[C@@H](C1=CC(=O)C(OC)=C(OC)C1=O)c1ccccc1,0.731µM*,·,·,·,·,1.16µM*
N[C@H](Cn1ccc(=O)n(Cc2ccccc2C(=O)O)c1=O)C(=O)O,-8.0%,·,·,·,·,-9.8%
CCn1nc(C)cc1C(=O)Sc1cccc(Br)c1,4.61µM*,12.9%,20.6µM*,13µM*,-101.8*,3.66µM*
CC(C)NC(=O)c1cc2c(-c3ccc(Cl)cc3)nn(C)c2s1,-20.2%,?,-1.5%,0.0%,16.2,-7.5%
Cc1nc2ccc(C(=O)N3CCOc4ccc(CN5CCOCC5)cc4C3)cc2nc1C,-3.2%,·,·,·,·,-5.1%[9.04 µM]
CCNC(=O)C1(C)CCN(Cc2ccc(-c3ccccc3)cc2)C1 (stereo not given),20.6µM*,·,-19.5%,-25.4%,-8.0,?
O=C(Nc1cccc(F)c1)C1CCN(C(=O)N2CCOc3ccccc32)CC1,?,0.4%,-3.5%,-1.0%,-25.7,?
SMILES,TDP1 cell noCPT,ELG1 DNA repair,HT1080 IDH1KD tx,HT1080NT lethal,IL1B secr inh,DT40 TDP1 CPT
CCOc1ccc(C(=O)Nc2ccc(Cl)c(-c3nc4cc(C)cc(C)c4o3)c2)cc1,-13.9%,·,·,·,·,-23.1%
CC(C)CCNC(=O)c1cc(S(=O)(=O)N2CCC3(CC2)OCCO3)ccc1F,?,·,-1.1%,4.0%,10.8,?
COc1cccc(-c2cnc3c(NC=O)cc(-c4ccc(S(C)(=O)=O)cc4)cn23)c1,16.4µM*,·,?,?,13.5,18.4µM*
CCOC(=O)c1cc(C(=O)c2cccs2)n2ccc(C(C)=O)cc12,23.1µM*,?,0.7%,1.2%,-5.3,?
COc1cccc(Cn2cnc(-c3ccccc3OC)c2-c2ccco2)c1,18.4µM*,·,-16.4%,-29.6%,0.0,18.4µM*
CCOc1ccc(N(CC(=O)Nc2ccccc2OC)S(=O)(=O)c2ccccc2)cc1,1.16µM*,?,1.64µM*,2.06µM*,49.8,1.16µM*
CCOc1ccc(NC(=O)c2c(NCc3cccnc3)sc3c2CCC(C)C3)cc1 (stereo not given),14.6µM*,·,·,·,·,14.6µM*
Cc1ccc(C2=NN(C(=O)CN3C(=O)c4ccccc4S3(=O)=O)C(c3ccco3)C2)cc1 (stereo not given),?,-5.1%,1.7%,-3.0%,0.0,13µM*
COc1ccc(OCc2cc(=O)[nH]c3ccccc23)cc1,-24.9%,-8.5%,0.6%,1.9%,-10.7,-16.7%
Cc1cc(N2CCN(C(c3ccccc3)c3ccccc3)CC2)n2ncnc2n1,?,·,-1.2%,0.8%,23.3,23.1µM*
CC(=O)Nc1ccc(/C=C/c2ccnc3ccccc23)cc1,11.2µM*,·,·,·,·,15.8µM*
Cc1cc(N2CCN(C)CC2)ccc1NC(=O)c1ccc(-c2ccc(Cl)cc2)o1,?,-4.2%,23.1µM*,23.1µM*,?,?
Cn1c(SCC(=O)c2ccccc2)nnc1-c1cccnc1,-1.7%,?,5.1%,0.8%,-6.2,-4.5%
COC(=O)c1cc(NC(=O)c2cc3c(-c4ccccc4F)nn(C)c3s2)cc(C(=O)OC)c1,?,·,·,·,·,3.26µM*
COc1cccc2c(N/N=C/c3ccc(O)c(O)c3)cc(C)nc12,-17.6%,?,5.5%,1.5%,23.4,17.8%
O=C(N/N=C/c1ccco1)c1ccc(N2CCCC2=O)cc1,?,?,5.9%,14.4%,9.8,10.4%
COc1ccc(-c2cc3c(=O)n(CC(=O)NCCCN4CCC(N5CCCCC5)CC4)ncn3n2)cc1,?,?,-1.0%,-14.4%,-11.5,14.6µM*
CCc1sc(Nc2cccc(C)c2)nc1-c1cc2cccc(OC)c2oc1=O,20.6µM*,·,·,·,·,?
